Source: PubChem
Pf Dd2 inh: qHTS Primary assay for Inhibitors of Plasmodium falciparum Dd2 growth in vitro; P. falciparum Dd2 growth, SYBR Green, 72 h; actives 4.3% (n = 120,000); AID 1347417, 2020; Potency, µM (highest dose often 28.9 µM), for inactives: top-dose activity, negative = inhibition, hits mostly inhibitors; active = well fitted inhibition curve with a large enough effect;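 also: plate controls were DMSO vehicle for no effect and reference drug for full effect; nearly all actives have a fitted effect of over 65% in size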
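Readout: SYBR Green fluorescence, 485 nm excitation, 535 nm emission, after ~16 h lysis at 37C. Before that, Dd2-infected red cells (2.5% hematocrit) grew 72 h with compound, 29 uM top final concentration.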
Starred values were filed as active, the others as inactive; i = inactive; [ ] = dose if it differs, or a comment. Many of the other results were omitted from the sample, so hits are more common in it than they were. Potency is read from the fitted curve at half-maximal effect.

SMILES	Pf Dd2 inh
CC(C)c1ccc(NC(=O)C2CCN(C(=O)c3ccc(F)cc3)CC2)cc1	19%
O=C(Cn1nc2c(cc1=O)CCCC2)N1CCN(c2ccc(Cl)cc2)CC1	2%
Cc1ccc(NC(=O)Nc2nnc(N(C)Cc3ccccc3)s2)c(C)c1	-23%
CC(=O)N1CCc2[nH]cnc2C12CCN(C(=O)CCn1nnnc1C)CC2	-10%
CS(=O)(=O)c1ccc(OCC2(CNC(=O)c3cccc(F)c3)C[C@@H](O)[C@@H](O)C2)cc1 (some centres undefined)	5%
COc1ccc(N2C(=O)CSC23CCN(C(=O)CC(C)C)CC3)cc1	-21%
CN1C(=O)C2(CCN(Cc3ccc(C(F)(F)F)cc3)C2)c2ccccc21 (centres undefined)	i
CNC(=O)c1noc([C@@H]2CC(F)(F)CN2Cc2cnn(C(C)C)c2)n1	50%
CC(Cn1ccnc1-c1cn(C2CCNCC2)nn1)Oc1cccnc1 (centres undefined)	-6%
COCCN(CCOC)S(=O)(=O)c1ccc(C(=O)Nc2sc3c(c2C(N)=O)CCCC3)cc1	8%
Cn1c(-c2ccc(CN3CCc4[nH]cnc4C3C(=O)O)o2)nc2ccccc21 (centres undefined)	-10%
Cc1ccc(NC(=O)c2oc3ccc(S(=O)(=O)N4CCCCCC4)cc3c2C)cc1Cl	22%
CC(C)[C@@H]1CN(C(=O)c2ccc(F)cc2F)C[C@H]1NS(=O)(=O)N(C)C	10%
COc1ccc2cc1Nc1ccc(cc1)C[C@H](NCc1ccncc1)C(=O)N(C)[C@H](C(=O)NCc1ccc(OC(F)(F)F)cc1)C2	-20%
Cn1cc(CN2CC[C@@H](c3ccc4c(c3)OCO4)[C@H](O)C2)c2ccccc21	8.9µM*
COc1ccccc1-c1cn2c(n1)CO[C@@H](CNCc1ccc(F)cc1)C2	i
O=C1NC2(CCCN(C(=O)c3ccc(F)cc3)C2)COc2ccccc21 (centres undefined)	i
O=C(c1ccc(Cl)cc1)N1CCC2(C1)C(=O)Nc1ccccc12 (centres undefined)	0%
COc1cc(-c2nc3nc[nH]n3c2Nc2ccc(C(C)C)cc2)ccc1O	i
COc1ccc(-c2nc(C(=O)NC3CC3)n3ccccc23)cc1	11µM*
CCO[C@H]1CN(C(=O)CCn2c(C)cc(C)nc2=O)C[C@@H]1O	-7%
COc1ccc(/C=C/CN2CCC3(CC2)C(=O)N(Cc2cccnc2)C(=O)N3C)cc1	-27%
Cc1nn2c(c1-c1ccccc1Oc1ccccc1)N(C(=O)Cc1ccc(O)cc1)CCC2	8.9µM*
O=C(CC[C@H]1NC(=O)c2ccccc2NC1=O)NCCn1cnc2ccccc21	-5%
CN(Cc1cnn(-c2ccc(F)cc2)c1)C(=O)c1cn(Cc2cccc3ccccc23)nn1	-3%
SMILES	Pf Dd2 inh
COCCCNc1ncnc2sc3c(c12)CCN(Cc1cccnc1)C3	5µM*
CCCc1cc(C(=O)N2CC[C@@H]3[C@@H](CCC(=O)N3CC(C)C)C2)ccn1	-2%
COc1ccc(OC)c(NC(=O)CSC2=Nc3ccccc3C3=NC(CCC(=O)NCc4ccccc4)C(=O)N23)c1 (centres undefined)	13µM*
Cc1cnc(CC2CCN(C(=O)C3CC3)C2)n1C(C)C (centres undefined)	8%
Cc1cnc(C(=O)N(C)C2CCc3nn(CC4CC4)c(=O)n3CC2)cn1 (centres undefined)	i
CN1C(=O)c2cccn2CC1CNC(=O)CCc1c[nH]c2ccccc12 (centres undefined)	-10%
C[S+](=O)([O-])c1ccc(-c2nc(C(=O)N3CCN(c4ncccn4)CC3)n3ccncc23)cc1	11µM*
Cc1cnc(CC2CCCN(C(=O)CCc3c[nH]c4ccccc34)C2)n1C(C)C (centres undefined)	4.5µM*
CC(=O)N1CCc2nc(C(C)C)nc(-c3ccc(O)cc3)c2C1	-14%[44.1 µM]
N#Cc1cc2c(=O)n3ccccc3nc2n(-c2nnc(SCc3ccccc3)s2)c1=O	i
Cc1cccc(OCCCSc2nc(-c3ccc(C(C)(C)C)cc3)nc3cc(=O)[nH]n23)c1C	10µM*
C[C@@H](NCc1cccc(Cl)c1)c1onc(-c2ccc(F)cc2)c1C(=O)O	-5%[44.1 µM]
Cc1cc(SCC(=O)Nc2ccc(Cl)cc2)nc2ccccc12	i
Cc1cccc(CN2CCCOCCNC(=O)[C@@H]3CCCC[C@@H]32)c1	i
O=C([C@@H]1C[C@H](F)CN1C(=O)c1ccc(C(F)(F)F)cc1)N1CCCCC1	i
O=C(c1cccc(F)c1)N1CCC(c2nc(C3CCOCC3)no2)CC1	-2%
O=C(NCCN1CCCCC1)C1(CCO)CC12CCOCC2 (centres undefined)	16%
O=c1c2nc(-c3cccc(C(F)(F)F)c3)ccc2ncn1Cc1ccccn1	-8%[44.1 µM]
